Assay outcomes: PubChem, National Center for Advancing Translational Sciences (NCATS)
An excerpt weighted towards active compounds, which were near 18% of everything screened.
TDP1 cell noCPT – qHTS for Inhibitors of human tyrosyl-DNA phosphodiesterase 1 (TDP1): qHTS in cells in absence of CPT; DT40 Tdp1-/- hTDP1 cells, no CPT, ATP luminescence, 48 h; Potency, µM (top dose mostly 46.2 µM), for the others: top-dose activity change, negative = growth inhibition, usual class: inhibitors; 15% of 420,000 active; further: potency means the concentration at half of the fitted maximal effect; nearly all actives have a fitted effect of over 55% in size
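DT40 Tdp1-/-;hTDP1 cells, no CPT (DMSO vehicle only), 400 cells/well; compounds pin-transferred; ≥48 hr, 37 °C; CellTiter-Glo 30 min RT dark, luminescence read.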
IL-1B inflam inh – inflammasome signaling inhibition, IL-1 beta readout; 4.7% of 360,000 active; THP-1 LPS/ATP IL-1B secretion, AlphaLISA, 16 h; active compounds read low; activity change, % at 57.5 µM; in the data active means activity change below about -50%; inconclusive means mostly about -30% to -49%
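Secreted IL-1B measured by AlphaLISA bead assay after 16 h compound exposure of THP-1 cells; compounds (final up to 57.5 uM) added 1 h before LPS (250 ng/mL) and ATP (1.25 mM) stimulation; lower signal means less secretion.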
Six1-Eya2 blk – blocks human Six1 binding to Eya2. AlphaScreen GST-Six1/His-Eya2 binding, biochemical; active compounds read low. activity change, % (no concentration beside the values). 0.56% of 360,000 active; in the data active means activity change below about -65%; inconclusive means mostly about -30% to -63%
Target sequence (O00167 whole entry, looked up): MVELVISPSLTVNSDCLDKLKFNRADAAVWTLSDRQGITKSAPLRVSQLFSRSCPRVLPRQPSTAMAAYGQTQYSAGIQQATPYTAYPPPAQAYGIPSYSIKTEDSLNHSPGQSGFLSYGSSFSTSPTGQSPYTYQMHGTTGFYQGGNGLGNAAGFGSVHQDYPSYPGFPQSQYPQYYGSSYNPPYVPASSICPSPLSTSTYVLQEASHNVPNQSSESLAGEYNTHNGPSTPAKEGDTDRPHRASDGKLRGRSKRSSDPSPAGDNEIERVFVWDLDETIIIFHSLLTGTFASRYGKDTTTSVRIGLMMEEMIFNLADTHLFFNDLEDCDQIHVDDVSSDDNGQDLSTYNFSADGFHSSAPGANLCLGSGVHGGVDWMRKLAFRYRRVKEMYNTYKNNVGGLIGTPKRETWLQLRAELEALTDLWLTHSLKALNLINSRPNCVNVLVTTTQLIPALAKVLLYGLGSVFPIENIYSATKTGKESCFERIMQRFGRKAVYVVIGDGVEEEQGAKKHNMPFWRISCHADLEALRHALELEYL
Target sequence (Q15475 whole entry, looked up): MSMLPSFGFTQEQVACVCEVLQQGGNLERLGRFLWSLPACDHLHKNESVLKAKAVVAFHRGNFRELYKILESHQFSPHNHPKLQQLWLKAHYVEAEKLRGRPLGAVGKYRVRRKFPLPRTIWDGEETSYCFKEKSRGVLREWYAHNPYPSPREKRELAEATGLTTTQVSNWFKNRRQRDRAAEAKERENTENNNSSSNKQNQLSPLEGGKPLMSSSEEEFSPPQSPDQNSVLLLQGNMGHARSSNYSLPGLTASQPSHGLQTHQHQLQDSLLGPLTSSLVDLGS
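Homogeneous AlphaScreen proximity assay pairing GST-Six1 with His-tagged Eya2 (added as 5X mix: 250 nM and 500 nM) in 50 mM Tris pH 8.0, 300 mM NaCl, 1 mM TCEP. Glutathione donor and nickel acceptor beads; 1 h, 37 °C, dark.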
CtBP-E1A blk – CtBP/E1A binding inhibition; activity change, % (test concentration not listed); 0.49% of 340,000 active; AlphaScreen GST-E1A/His-CtBP binding, 1536-well; active compounds read low; in the data active means activity change below about -65%; inconclusive means mostly about -30% to -63%
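Homogeneous bead-based format: GST-tagged E1A captured on glutathione donor beads, His-tagged CtBP on nickel acceptor beads; compounds precede bead addition by 2 h at 37 °C.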
TDP1 cell CPT – growth inhibition of DT40 Tdp1-/-;hTDP1 cells with camptothecin (screen for TDP1 inhibitors). chicken DT40 Tdp1-/-;hTDP1 cells + 20 nM CPT, ATP luminescence, 48 h. Potency, µM (titrated, usually from 46.2 µM), without a hit: at the highest dose activity change, negative = growth inhibition, most hits filed as inhibitors. 12% of 420,000 active. AID 686979; further: potency means the concentration at half of the fitted maximal effect; nearly all actives have a fitted effect of over 55% in size
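Chicken DT40 Tdp1-/- cells stably complemented with human TDP1 were seeded at 400 cells/well in medium containing 20 nM camptothecin, exposed to pin-transferred compounds, and grown at 37 °C for at least 48 hr. Viability was read as ATP luminescence.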
TDP1 block – blocks human tyrosyl-DNA phosphodiesterase 1; recombinant TDP1, AlphaScreen DNA substrate cleavage; Potency, µM (top dose mostly 130 µM), for the others: at the top dose activity change, negative = inhibition, actives largely listed as inhibitors; 0.28% of 350,000 active; further: potency means the concentration at half of the fitted maximal effect; nearly all actives have a fitted effect of over 40% in size
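Recombinant human Tdp1 (E. coli-expressed, 1 nM final) preincubated with compounds 15 min at room temperature, then 5'-biotin/3'-phosphotyrosine-FITC DNA substrate (15 nM final) added for 5 min. AlphaScreen beads (10 ug/ml final) added 10 min; cleavage lowers signal.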
* = called active by the depositor; [ ] = another dose, or the depositor's remark. Unless noted, the call rests on the fitted dose curve; in most records, active means well fitted curve in the direction sought with a large enough effect; inconclusive means small, poorly fitted or top-dose-only effect, or another doubt; inactive means no such curve, though single readings can be large; an effect the other way counts as inactive or inconclusive. On the % scale 0 is the no-effect control and ±100 the full control effect.

What do the screens show for `COc1ccc(-c2coc3cc(OC(=O)N4CCOCC4)ccc3c2=O)cc1`?
TDP1 cell noCPT: 18µM*; IL-1B inflam inh: 0; Six1-Eya2 blk: -1; CtBP-E1A blk: 4; TDP1 cell CPT: 13µM*; TDP1 block: 3%

How did COC(=O)c1nc(-c2ccc3c(n2)C(=O)C(N)=C(OC)C3=O)c(N)c(-c2ccc(OC)c(OC)c2O)c1C do in these assays?
TDP1 cell noCPT: 0.92µM*; IL-1B inflam inh: -55*; Six1-Eya2 blk: 12; CtBP-E1A blk: -19; TDP1 cell CPT: 0.46µM*; TDP1 block: 1%

Results for CN1C2CCCC1CC(=O)C2 ?
TDP1 block: 7%

Results for O=C(COc1ccccc1[N+](=O)[O-])N1CCN(CCc2ccccn2)CC1 ?
TDP1 cell noCPT: 4%; TDP1 cell CPT: -3%; TDP1 block: -3%

How did Cc1ccc(S(=O)(=O)Nc2ccc3ncccc3c2[N+](=O)[O-])cc1 do in these assays?
TDP1 cell noCPT: inconclusive; IL-1B inflam inh: -7; Six1-Eya2 blk: -19; CtBP-E1A blk: 18; TDP1 cell CPT: -5%

What do the screens show for `C(=NN1CCCCCC1)c1c[nH]c2ccccc12`?
TDP1 cell noCPT: -17%; IL-1B inflam inh: 8; Six1-Eya2 blk: 0; CtBP-E1A blk: 2; TDP1 cell CPT: 0%

Results for CCCC1(CCC)C(=O)NC(=Nc2ccccc2)NC1=O ?
TDP1 cell noCPT: -12%; IL-1B inflam inh: -1; Six1-Eya2 blk: 6; CtBP-E1A blk: 5; TDP1 cell CPT: -14%; TDP1 block: 0%

What do the screens show for `Cc1cccc(CN2CCCN(Cc3ccc(Cl)cc3)S2(=O)=O)c1`?
TDP1 cell noCPT: -28%; IL-1B inflam inh: -18; Six1-Eya2 blk: 19; TDP1 cell CPT: -15%

What do the screens show for `Cn1c(O)c(C(c2ccncc2)c2c(O)n(C)c(=S)n(C)c2=O)c(=O)n(C)c1=S`?
TDP1 cell noCPT: 2%; IL-1B inflam inh: 13; Six1-Eya2 blk: -68*; CtBP-E1A blk: inconclusive; TDP1 cell CPT: -9%; TDP1 block: -7%

What do the screens show for `CCCCOc1ccc(CCN)cc1Cl`?
TDP1 cell noCPT: 2.1µM*; IL-1B inflam inh: -69*; Six1-Eya2 blk: 8; CtBP-E1A blk: 0; TDP1 cell CPT: 2.3µM*; TDP1 block: 5%

How did CC(C)C[C@H]1C(=O)N2CCCC2[C@]2(O)O[C@](NC(=O)[C@@H]3C=C4c5cccc6[nH]cc(c56)CC4N(C)C3)(C(C)C)C(=O)N12 (some centres undefined) do in these assays?
TDP1 cell noCPT: 16µM*; IL-1B inflam inh: -7; Six1-Eya2 blk: -5; CtBP-E1A blk: -23; TDP1 cell CPT: inconclusive; TDP1 block: 16%

What do the screens show for `Cc1ccc(NC(=O)C2CCN(C(=O)c3cnn(-c4ccccc4)c3-n3cccc3)CC2)cc1Cl`?
TDP1 cell noCPT: 13µM*; TDP1 cell CPT: inconclusive; TDP1 block: 5%

What do the screens show for `CCOC(=O)c1c(NC(=O)c2c(N)n(CCCOC)c3nc4ccccc4nc23)sc2c1CCCC2`?
TDP1 cell noCPT: inconclusive; IL-1B inflam inh: 1; Six1-Eya2 blk: -5; CtBP-E1A blk: 4; TDP1 cell CPT: -4%; TDP1 block: 2%

Results for Cc1ccc(C(=O)COC(=O)Cc2ccccc2)cc1 ?
TDP1 cell noCPT: -2%; IL-1B inflam inh: 0; Six1-Eya2 blk: 16; CtBP-E1A blk: 23; TDP1 cell CPT: -4%; TDP1 block: -11%

How did COc1ccc(S(=O)(=O)N2Cc3ccccc3-n3nncc3C2)cc1 do in these assays?
TDP1 cell noCPT: 15µM*; IL-1B inflam inh: 33; Six1-Eya2 blk: 6; CtBP-E1A blk: 7; TDP1 cell CPT: 16µM*

What do the screens show for `CCCCn1c(=O)c(C(=O)Nc2cnccn2)c(O)c2ccccc21`?
TDP1 cell noCPT: 5.2µM*; IL-1B inflam inh: 0; Six1-Eya2 blk: 6; CtBP-E1A blk: 8; TDP1 cell CPT: 2.9µM*; TDP1 block: -2%

Results for O=c1[nH]cc(N(CCCl)CCCl)c(=O)[nH]1 ?
TDP1 cell noCPT: -15%; TDP1 cell CPT: -17%

How did CC(=O)Nc1ccc(OC(=O)N(C)c2ccccc2)cc1 do in these assays?
TDP1 cell noCPT: -4%; IL-1B inflam inh: -9; Six1-Eya2 blk: 3; CtBP-E1A blk: 14; TDP1 cell CPT: 11%; TDP1 block: 5%

How did Brc1ccc2[nH]cc(/C=N/N3CCCCC3)c2c1 do in these assays?
TDP1 cell noCPT: 15µM*; IL-1B inflam inh: -65*; Six1-Eya2 blk: -19; CtBP-E1A blk: -8; TDP1 cell CPT: inconclusive; TDP1 block: 8%

Results for Cc1cc(N2C(=O)C3CCCN3C2c2sccc2C)no1 (centres undefined) ?
TDP1 cell noCPT: -3%; IL-1B inflam inh: -3; Six1-Eya2 blk: 0; CtBP-E1A blk: 5; TDP1 cell CPT: 15%; TDP1 block: -1%

Results for O=C(c1ccccc1F)c1cn(Cc2ccc(F)cc2)c2ccccc12 ?
TDP1 cell noCPT: inconclusive; IL-1B inflam inh: inconclusive; Six1-Eya2 blk: 17; CtBP-E1A blk: 0; TDP1 cell CPT: 16µM*; TDP1 block: -11%

What do the screens show for `CCN(CC)c1nc2ccccc2nc1C(=O)Nc1cccc(C(C)=O)c1`?
TDP1 cell noCPT: inconclusive; TDP1 cell CPT: inconclusive; TDP1 block: 4%

Results for CC1=C[C@H]2[C@]3(O)C(C=C(CO)C[C@]2(O)C1=O)[C@@H]1C(C)(C)[C@]1(O)[C@H](O)[C@H]3C (some centres undefined) ?
TDP1 block: 6%

Results for O=C(NCC1=C(c2cccc3ccccc23)C[C@@H]2CC[C@H]1N2Cc1ccco1)c1cccs1 ?
TDP1 cell noCPT: 15µM*; IL-1B inflam inh: -2; Six1-Eya2 blk: -21; CtBP-E1A blk: -18; TDP1 cell CPT: inconclusive

What do the screens show for `COc1ccc(OC)c(NC(=O)Cn2cc(C(=O)c3ccccc3F)c3ccccc32)c1`?
TDP1 cell noCPT: 23µM*; TDP1 cell CPT: inconclusive; TDP1 block: 2%

What do the screens show for `CC[C@@H](O)C[C@H]1CCC[C@@]2(C[C@@H]3OC(=O)/C=C/[C@@](C)(O)[C@@H](O)[C@H](C)[C@@H](O)[C@H](OC4CCC(N(C)C)C(C)O4)[C@@H](O)[C@](C)(O)CCCCC/C=C/[C@@H]4CC(C)(C)O[C@@]4(O)C[C@H](O2)[C@H]3C)O1` (some centres undefined)?
TDP1 cell noCPT: 0.15µM*; IL-1B inflam inh: -56*; Six1-Eya2 blk: -2; CtBP-E1A blk: 6; TDP1 cell CPT: 0.016µM*

How did C[C@H]1CC[C@@]2(C)[C@@H](CC[C@@H]3[C@@H]2CC[C@]2(C)[C@@H](O)CC[C@@H]32)C1 do in these assays?
TDP1 cell noCPT: inconclusive; IL-1B inflam inh: inconclusive; Six1-Eya2 blk: 2; CtBP-E1A blk: 8; TDP1 cell CPT: inconclusive; TDP1 block: 5%

How did CCN(CC)CCNC(=O)c1c(C)[nH]c(/C=C2\C(=O)Nc3ccc(F)cc32)c1C do in these assays?
TDP1 cell noCPT: 3.8µM*; TDP1 cell CPT: 4.2µM*; TDP1 block: 11%
